# MBD2 inh: inhibitors of MBD2 binding to methylated DNA, primary screen, biochemical, TR-FRET, DNA-binding domain, human; hit rate 0.31% among 370,000; Methyl-CpG-binding domain protein 2 (Homo sapiens), Q9UBB5; MBD2 binding to methylated oligonucleotide; inhibition, % at 4.4 µM; in the data active means inhibition above about 13%
# Target sequence (Q9UBB5 whole entry, looked up, the tested form may be a part): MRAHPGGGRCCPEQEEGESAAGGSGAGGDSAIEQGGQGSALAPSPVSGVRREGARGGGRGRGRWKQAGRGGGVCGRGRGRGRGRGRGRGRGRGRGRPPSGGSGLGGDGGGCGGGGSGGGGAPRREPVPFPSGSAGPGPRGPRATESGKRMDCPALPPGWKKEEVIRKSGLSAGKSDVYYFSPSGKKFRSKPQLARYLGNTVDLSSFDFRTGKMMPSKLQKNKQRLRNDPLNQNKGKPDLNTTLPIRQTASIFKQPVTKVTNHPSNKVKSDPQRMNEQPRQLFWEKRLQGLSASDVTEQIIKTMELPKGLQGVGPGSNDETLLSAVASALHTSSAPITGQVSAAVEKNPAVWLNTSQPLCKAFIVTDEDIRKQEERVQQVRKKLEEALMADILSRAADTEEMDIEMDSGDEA
# LEDGF integ inh: blockers of LEDGF/p75-dependent integrase strand transfer – biochemical, TR-FRET, high throughput, primary screen; HIV-1 integrase (with human LEDGF/p75); TR-FRET IN-LEDGF/p75 DNA integration, Eu/Cy5; inhibition, % at 3.7 µM; hit rate 0.64% among 370,000;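 active means inhibition above the screen-wide mean plus 3 SD, cut at about 13% in these data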;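 further: signal is the Cy5 over europium emission ratio at 671 and 618 nm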
# PLCg1 inh: PLC-gamma1 enzyme inhibitors, primary screen, biochemical, fluorescence, purified enzyme | 1-phosphatidylinositol 4,5-bisphosphate phosphodiesterase gamma-1 (Homo sapiens), P19174 | fluorogenic substrate | inhibition, % at 12.2 µM | hit rate 0.84% among 370,000; in the data active means inhibition above about 9.5%
# PLCb3 inh: human PLC-beta3 inhibitors, primary screen, biochemical, fluorescence; Purified PLC-beta3, fluorogenic substrate; hit rate 0.18% among 370,000; 1-phosphatidylinositol 4,5-bisphosphate phosphodiesterase beta-3 (Homo sapiens), Q01970; inhibition, % at 12.2 µM
# UHRF1 binding: UHRF1 methylated DNA binding inhibitors, primary screen, counter-screen for MBD2 inhibitor project, biochemical, TR-FRET, human UHRF1, single concentration. E3 ubiquitin-protein ligase UHRF1 (Homo sapiens), Q96T88. UHRF1 binding to methylated oligo. inhibition, % at 4.4 µM. hit rate 0.75% among 370,000. AID 687016, 2013; in the data active means inhibition above about 21%;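 further: UHRF1 SRA domain binding a hemimethylated CpG hairpin DNA probe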
# PLCg1 ctr: PLC-gamma1 enzyme inhibitors, counter-screen for PLC-beta3 inhibitor project, biochemical, fluorescence; purified PLC-gamma1, fluorogenic substrate; inhibition, % at 12.3 µM; hit rate 3.1% among 3,300; shares compounds with PLCg1 inh; in the data active means inhibition above about 9.5%
# PLCb3 confirm: PLC-beta3 inhibitor confirmation, biochemical, fluorescence, purified enzyme | shares compounds with PLCg1 inh | hit rate 1% among 3,300 | inhibition, % at 12.3 µM | AID 743261, 2014 | fluorogenic substrate fluorescence
# Numbers stand for hits; – = inactive; · = no result shown. Compounds with a hit are over-represented: about 2.3% of the library has one in this group of screens. Unless noted, no stated cut-off is given here; in the data, active means inhibition above about 11%; inactive means the rest.
SMILES,MBD2 inh,LEDGF integ inh,PLCg1 inh,PLCb3 inh,UHRF1 binding,PLCg1 ctr,PLCb3 confirm
COc1ccc(OCC(O)COc2ccc(C(=O)O)cc2)cc1 (centres undefined),–,–,–,–,–,·,·
COc1cc(N=Nc2ccccc2C(=O)O)ccc1O,–,–,–,–,–,·,·
C[C@H](O)[C@@H]1CN2CCc3c([nH]c4c(-c5ccccc5)cccc34)[C@@H]2C[C@@H]1N(C)C(=S)NCCc1ccccc1,–,–,–,–,–,·,·
O=C(NCc1ccccc1)c1onc(CSc2ccc(Cl)cc2)c1C(=O)NCc1ccccc1,–,–,–,–,–,·,·
CC1(C)CC(=O)C(C2=NC3(CCCCCC3)Cc3ccccc32)=C(O)C1,–,–,10,–,–,–,–
O=C(CSc1cccc[n+]1[O-])Nc1cc2c(cc1Cl)C(=O)c1ccccc1C2=O,–,–,–,–,–,·,·
O=C(NC(=S)Nc1cccc(Cl)c1N1CCOCC1)c1cccs1,–,–,9.9,–,–,–,–
CC(=O)NC(CC(=O)Nc1ccc(S(=O)(=O)N2CCCCC2)cc1)c1ccccc1 (centres undefined),–,–,–,–,–,·,·
O=C(NN=Cc1ccc(-c2ccccc2)cc1)c1cc(-c2ccc(Cl)cc2)n[nH]1,–,–,–,–,–,·,·
CCOC(=O)[C@]12CCCC3=C1N(CCC3)C(=O)[C@@H](CC(=O)N1CCCC1)C2,–,–,–,–,–,·,·
C=CCN1C(=O)[C@H](CC(=O)NCC23CC4CC(CC(C4)C2)C3)[C@@]2(C(=O)OC)CCCCC=C12,–,–,–,–,–,·,·
O=C([C@@H]1C[C@H]1c1ccccc1)N1CC[C@H]2[C@H](CCCN2Cc2ccccc2)C1,–,–,–,–,–,·,·
C[C@H]1[C@@H](OC(=O)N2CCN(c3ccccc3)CC2)CC[C@@]23CCCN2C(=O)CCC[C@@H]13,–,–,–,–,–,·,·
O=C(Nc1ccc(Br)cc1)C1CCCN(S(=O)(=O)c2cccnc2)C1 (centres undefined),–,–,–,11,–,–,–
C[C@@H]1O[C@@H](OC[C@@H]2O[C@H](Oc3c(-c4ccc(O)cc4)oc4cc(O)cc(O)c4c3=O)[C@@H](O)[C@H](O)[C@H]2O)[C@H](O)[C@H](O)[C@H]1O,–,–,–,–,–,·,·
Cn1c(SC/C=C/c2ccccc2)nnc1-c1cccnc1,–,–,11.7,–,–,–,–
CCc1nc2ccc(C(=O)N3CCCC(C(N)=O)C3)cn2c1N(CCC(C)C)CCN(C)C (centres undefined),–,–,–,–,–,·,·
Cn1nnnc1SCCNC/C=C/c1ccccc1,–,–,–,13,–,–,–
O=C(Nc1ccccc1)C1C2CCC3C(CCC21)C3(Cl)Cl (centres undefined),–,–,11,–,–,–,–
O=c1c2c([N+](=O)[O-])cc([N+](=O)[O-])cc2sn1Cc1ccccc1,–,–,–,–,–,·,·
COc1ccc(Cn2c(NC(=O)c3ccccc3)nc(Cc3ccccc3)c2-c2ccccc2)cc1,–,–,–,–,–,·,·
Cc1nnc(C)n1N=Cc1ccc(O)cc1O,–,–,–,–,–,·,·
CC(=O)OC12CCCN(C1)/C(=C/c1cccc(N(C)C)c1)C2 (centres undefined),–,–,–,–,–,·,·
CN(C)C1(CNC(=O)c2cccc(S(=O)(=O)NCc3ccccc3)c2)CCCCC1,–,–,–,–,–,·,·
COC(=O)c1ccc(Cn2ccc3ccc(-c4ccc5ccn(Cc6ccc(OC)cc6)c5c4)cc32)cc1,–,–,–,–,–,·,·
SMILES,MBD2 inh,LEDGF integ inh,PLCg1 inh,PLCb3 inh,UHRF1 binding,PLCg1 ctr,PLCb3 confirm
COc1ccc(NC(=O)CCCN2C(=O)CCC2=O)cc1Cl,–,–,11,–,–,–,–
CN1CCN(c2oc(COc3ccc(-c4ccccc4)cc3)nc2C#N)CC1,–,–,10.9,–,–,–,–
CCOC(=O)c1cc2c(nc1N)CC(C)(C)OC2,–,–,–,–,–,·,·
Cc1ccccc1C(=O)N1CCC(C(=O)N2CCN(Cc3ccc4c(c3)OCO4)CC2)CC1,–,–,12,–,–,–,–
Cc1ccc(NC(=O)C2CCCN(c3nnc(-n4cccc4)s3)C2)c(C)c1 (centres undefined),–,–,–,–,–,·,·
O=C(c1ccc(CS(=O)Cc2ccc(Cl)cc2)o1)N1CCN(c2ccc(F)cc2)CC1 (centres undefined),–,–,9.5,–,–,–,–
Cc1c(C(=O)N/N=C/c2cccs2)nnn1-c1nonc1N,–,–,12,–,–,–,–
Clc1ccc(/C=N/NC2=Nc3cccc4cccc2c34)cc1,–,–,–,–,–,·,·
CCCCCCOc1ccc(/C(N)=N/O)cc1,–,–,12,–,–,–,–
COC(=O)c1sccc1NC(=O)CN(C)NS(=O)(=O)c1ccc(F)cc1,–,–,12,–,–,–,–
COc1ccc(NC(=O)CN2CCC(C)CC2)cc1,–,–,12,–,–,–,–
Cc1cc(NC(=O)/C=C/c2ccco2)ccc1NC(=O)c1ccccc1,–,–,–,–,–,·,·
CCOC(=O)c1c(C)[nH]c(C)c1S(=O)(=O)NCCc1sccc1C,–,–,9.9,–,–,–,–
COC(=O)C1CN(Cc2cn(Cc3ccc(Cl)cc3)nn2)CCS(=O)(=O)N1Cc1ccccc1 (centres undefined),–,–,–,–,–,·,·
CC(C)=CCC/C(C)=C/CC/C(C)=C/CC/C(C)=C/CC1=C(C)C(=O)c2ccccc2C1=O,–,–,–,–,–,·,·
COc1cccc(NC(=O)c2ccccc2Oc2ccccc2)c1,–,–,9.8,–,–,–,–
COC(=O)[C@H](CC(C)C)NC(=O)Nc1ccc2c(c1)OCCO2,–,–,12,–,–,–,–
CCN(C(=O)COC(=O)c1ccc(C=O)cc1)c1c(N)n(Cc2ccccc2)c(=O)[nH]c1=O,–,–,19,–,–,–,–
CCN(CC(=O)NC1CCS(=O)(=O)C1)C(=O)C(c1ccccc1)c1ccccc1 (centres undefined),–,–,12,–,–,–,–
Cc1cccc(NC(=O)Cc2ccc(NC3=NC4CS(=O)(=O)CC4S3)cc2)c1 (centres undefined),–,–,9.7,–,–,–,–
